Data reported in PubChem BioAssay AID1159580 (chemical genetic matrix, 2015).
About 2,000 (36%) of roughly 5,500 compounds were called active. Another 18% or so got no clear call; they are omitted. No stated cut-off is given here; in the data, active means normalized growth mostly below about 0.91 (no sharp cut-off); inconclusive means no clear call, values can overlap the other calls; inactive means mostly above about 0.92. This is one part of the list.

Assay: chemical genetic growth profiling, strain panel (AID 1159580);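 further: tested at 20 µM; growth read once vehicle control cultures reached saturation at 30 °C; 1 = growth at the plate median or of vehicle wells; lower values mean less growth of the strain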
Settings: S. cerevisiae deletion strains, growth OD

Measured: normalized growth

CC(=O)O[C@H]1CC2CCC3C(CC[C@@]4(C)C3C[C@H]([N+]3(C)CCCCC3)[C@@H]4OC(C)=O)[C@@]2(C)C[C@@H]1[N+]1(C)CCCCC1 (stereo not given in full)
inactive: locus YAL021C, strain ccr4, hits give low values 1.02 | locus YAL026C, strain drs2, hits give low values 1.02 | locus YAL030W, strain snc1, hits give low values 1.02 | locus YBL061C, strain skt5, hits give low values 1.01 | locus YBR009C, strain hhf1, hits give low values 1.03 | locus YBR023C, strain chs3, hits give low values 1.03 | locus YBR171W, strain sec66, hits give low values 1.04 | locus YBR231C, strain swc5, hits give low values 1.02 | locus YBR279W, strain paf1, hits give low values 1.01 | locus YCL011C, strain gbp2, hits give low values 1.02 | locus YCL016C, strain dcc1, hits give low values 1.02 | locus YCL061C, strain MRC1, hits give low values 1.02 | locus YCL069W, strain vba3, hits give low values 1.01 | locus YCR088W, strain abp1, hits give low values 1.01 | locus YDL005C, strain med2, hits give low values 1.02 | locus YDL040C, strain nat1, hits give low values 1.02 | locus YDR001C, strain nth1, hits give low values 1.01 | locus YDR069C, strain doa4, hits give low values 1.02 | locus YDR137W, strain rgp1, hits give low values 1.04 | locus YDR159W, strain sac3, hits give low values 1.04 | locus YDR195W, strain ref2 0.978 | locus YDR297W, strain sur2, hits give low values 1.01 | locus YDR334W, strain swr1, hits give low values 1.01 | locus YDR335W, strain msn5, hits give low values 1.02 | locus YDR392W, strain spt3, hits give low values 0.943 | locus YEL003W, strain gim4, hits give low values 1.02 | locus YEL037C, strain rad23, hits give low values 1.02 | locus YEL061C, strain CIN8 (second series), hits give low values 1.02 | locus YER015W, strain faa2, hits give low values 1.01 | locus YER016W, strain bim1, hits give low values 1.02 | locus YER111C, strain swi4, hits give low values 1.01 | locus YER155C, strain BEM2 (second series), hits give low values 1.03 | locus YFR010W, strain ubp6, hits give low values 1.01 | locus YGL167C, strain pmr1, hits give low values 1.02 | locus YGL173C, strain kem1, hits give low values 1.03 | locus YGL227W, strain vid30, hits give low values 1.01 | locus YGL240W, strain doc1, hits give low values 1.02 | locus YGL253W, strain hxk2, hits give low values 1.02 | locus YHR013C, strain ard1, hits give low values 1.01 | locus YHR027C, strain rpn1, hits give low values 1.01 | locus YHR030C, strain SLT2, hits give low values 1.04 | locus YHR079C, strain IRE1, hits give low values 1.03 | locus YHR142W, strain chs7, hits give low values 1.02 | locus YJL092W, strain hpr5, hits give low values 1.01 | locus YJL095W, strain BCK1 (second series), hits give low values 1.02 | locus YJL095W, strain BCK1, hits give low values 1.02 | locus YJL115W, strain asf1, hits give low values 1.03 | locus YJL129C, strain trk1, hits give low values 1.02 | locus YJL154C, strain vps35, hits give low values 1.01 | locus YJL164C, strain tpk1, hits give low values 1.01 | locus YJL166W, strain qcr8, hits give low values 1.02 | locus YJL187C, strain SWE1, hits give low values 1.02 | locus YJR066W, strain TOR1, hits give low values 0.979 | locus YKL160W, strain elf1, hits give low values 1.02 | locus YKR026C, strain gcn3, hits give low values 1 | locus YKR091W, strain srl3, hits give low values 1.02 | locus YLL001W, strain dnm1, hits give low values 1.02 | locus YLL026W, hits give low values 1.03 | locus YLL041C, strain sdh2, hits give low values 1.02 | locus YLR027C, strain aat2, hits give low values 1.02 | locus YLR113W, strain HOG1, hits give low values 0.988 | locus YLR221C, strain rsa3, hits give low values 1.01 | locus YLR258W, strain gsy2, hits give low values 1.02 | locus YLR262C, strain YPT6 (second series), hits give low values 1.04 | locus YLR320W, strain mms22, hits give low values 1.01 | locus YLR342W, strain FKS1, hits give low values 1.03 | locus YLR357W, strain rsc2, hits give low values 0.991 | locus YLR370C, strain arc18, hits give low values 1.03 | locus YLR384C, strain iki3, hits give low values 1.01 | locus YML120C, strain ndi1, hits give low values 1.01 | locus YMR058W, strain fet3, hits give low values 1.02 | locus YMR125W, strain sto1, hits give low values 1.02 | locus YMR129W, hits give low values 1.02 | locus YMR205C, strain PFK2, hits give low values 1.02 | locus YMR231W, strain pep5, hits give low values 1.01 | locus YNL071W, strain lat1, hits give low values 1.01 | locus YNL183C, strain NPR1, hits give low values 0.974 | locus YNL209W, strain ssb2, hits give low values 1.01 | locus YNL248C, strain rpa49, hits give low values 0.988 | locus YNL322C, strain KRE1 (second series), hits give low values 1.02 | locus YNR049C, strain mso1, hits give low values 1.01 | locus YOR001W, strain rrp6, hits give low values 1.03 | locus YOR070C, strain gyp1, hits give low values 1.02 | locus YOR080W, strain dia2, hits give low values 1.03 | locus YOR083W, strain WHI5, hits give low values 1.02 | locus YOR106W, strain vam3, hits give low values 1.02 | locus YOR231W, strain MKK1, hits give low values 1.03 | locus YOR265W, strain rbl2, hits give low values 1.02 | locus YOR270C, strain vph1, hits give low values 1.05 | locus YOR290C, strain snf2, hits give low values 1.02 | locus YPL051W, strain arl3, hits give low values 1.02 | locus YPL078C, strain atp4, hits give low values 1.01 | locus YPL106C, strain sse1, hits give low values 1 | locus YPL240C, strain hsp82, hits give low values 1.02 | locus YPL256C, strain CLN2, hits give low values 1.04
